Compound activity: PubChem BioAssay, National Center for Advancing Translational Sciences (NCATS)
HT1080 IDH1KD tx: toxicity to HT-1080 IDH1 knockdown cells (counter line); HT-1080 IDH1 knockdown viability, ATP luminescence, 48 h; Potency, µM (doses to about 46.1 µM), without a hit: at the highest dose activity, negative = toxicity, usual class: cytotoxic; 2% of 360,000 active;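 further: 0% = DMSO wells and -100% = cell-free medium wells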
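Knockdown cells (IDH1KD HT-1080) received compounds 2 h after plating at 750 cells/well and were kept 48 h at 37 °C in 5% FBS RPMI. A CellTiter-Glo luminescence read gave % activity for curve fitting.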
KB-V1 MDR tox: kills drug-selected multidrug resistant KB-V1 cells | 3.4% of 400,000 active | AID 1347076 | KB-V1 MDR cells viability, CellTiter-Glo, 72 h | Potency, µM (titrated, usually from 46.1 µM), usual class: cytotoxic; further: nearly all actives have a fitted effect of over 60% in size
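In this primary screen, KB-V1 cells overexpressing P-gp are incubated with library compounds (lowest to highest concentration) for 72 h at 37 degrees C before a luminescent ATP viability read.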
DT40 TDP1 no CPT: qHTS for Inhibitors of human tyrosyl-DNA phosphodiesterase 1 (TDP1): qHTS in cells in absence of CPT; Potency, µM (titrated, usually from 46.2 µM), without a hit: at the highest dose activity change, negative = growth inhibition, hits mostly inhibitors; AID 686978, 2013; 15% of 420,000 active; DT40 Tdp1-/- hTDP1 cells, no CPT, ATP luminescence, 48 h; further: nearly all actives have a fitted effect of over 55% in size
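Readout: luminescence from CellTiter-Glo after 30 min in the dark at RT. Cells: DT40 Tdp1-/- with stable hTDP1, 400/well. Exposure: compounds alone, ≥48 hr, 37 °C.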
KB-3-1 cytotox: kills parental KB-3-1 adenocarcinoma cells; AID 1347075; 1.4% of 400,000 active; KB-3-1 viability, CellTiter-Glo ATP luminescence, 72 h; Potency, µM (titrated, usually from 46.1 µM), actives largely listed as cytotoxic; further: nearly all actives have a fitted effect of over 60% in size
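Cytotoxicity measured as CellTiter-Glo luminescence after 72 h at 37 C. Compound titrations were pinned onto drug-naive KB-3-1 parental adenocarcinoma cells grown in DMEM with 10% FBS, and normalized data fitted to concentration-response curves.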
TDP1 cell CPT: growth inhibition of DT40 Tdp1-/-;hTDP1 cells with camptothecin (screen for TDP1 inhibitors); chicken DT40 Tdp1-/-;hTDP1 cells + 20 nM CPT, ATP luminescence, 48 h; Potency, µM (series often up to 46.2 µM), for the others: at the highest dose activity change, negative = growth inhibition, hits mostly inhibitors; 12% of 420,000 active; AID 686979; further: nearly all actives have a fitted effect of over 55% in size
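Cell growth measured by CellTiter-Glo luminescence after a minimum 48 h, 37 C compound exposure with 20 nM CPT in Tdp1-knockout DT40 cells stably expressing hTDP1, seeded 400/well; qHTS titration format.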
HT1080-NT tox: kills 2HG-producing HT-1080-NT fibrosarcoma cells. 1.6% of 360,000 active. HT-1080-NT fibrosarcoma viability, CellTiter-Glo ATP luminescence, 48 h. Potency, µM (highest dose often 46.1 µM), for the others: top-dose activity, negative = less viability, hits mostly cytotoxic;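 further: NT is the 2HG producing partner of a matched IDH1 knockdown line; 0% = DMSO-treated cells and -100% = media-only wells without cells; nearly all actives have a fitted effect of over 55% in size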
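Compounds were tested in concentration-response format on HT-1080-NT cells for 48 hours at 37 degrees C. Cell viability came from CellTiter-Glo luminescence; curves were classified by r2, response magnitude and activity.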
* hit, by the source's call; i = inactive; u = inconclusive; x = no result given. An excerpt weighted towards active compounds, which were near 19% of everything screened. The call rests on the fitted dose curve; in most records, active means well fitted curve in the direction sought with a large enough effect; inconclusive means small, poorly fitted or top-dose-only effect, or another doubt; inactive means no such curve, though single readings can be large; an effect the other way counts as inactive or inconclusive. Unless noted, on the % scale 0 is the no-effect control and ±100 the full control effect; potency means the concentration at half of the fitted maximal effect.

SMILES	HT1080 IDH1KD tx	KB-V1 MDR tox	DT40 TDP1 no CPT	KB-3-1 cytotox	TDP1 cell CPT	HT1080-NT tox
COC(=O)C1C2CC[C@@H](CC1OC(=O)c1ccccc1)N2 (stereo partly specified)	18%	i	-1%	i	-2%	u
CC(Cc1ccccc1)NC(=O)Cc1ccc(N(C)C)cc1 (stereo unspecified)	17%	i	5%	i	-7%	17%
O=C1/C(=C\c2ccccc2)C[C@@]2(O)[C@H]3Cc4ccc(O)c5c4[C@@]2(CCN3CC2CC2)[C@@H]1O5	x	x	2.7µM*	x	2.4µM*	x
C=CCn1c(O)c(C(C)=Nc2ccc(N(CC)CC)cc2)c(=O)[nH]c1=O	u	12µM*	9.2µM*	5.8µM*	21µM*	u
CC(C)[C@H]1C(=O)O[C@H](C(C)C)C(=O)N(C)[C@@H](C(C)C)C(=O)O[C@H](C(C)C)C(=O)N(C)[C@@H](C(C)C)C(=O)O[C@H](C(C)C)C(=O)N1C	3.3µM*	u	4.1µM*	5.8µM*	3.3µM*	4.1µM*
Cc1ccccc1-c1ccc2n1Cc1cnnn1-c1ccccc1-2	4%	i	u	i	u	1%
C/C=C1\NC(=O)[C@H](C)NC(=O)[C@@H](NC(=O)[C@H](Cc2ccc(O)cc2)NC(=O)[C@@H](NC(=O)/C(C)=C/C)C(C)C)[C@@H](C)OC(=O)[C@H](CCCc2ccc(O)cc2)NC(=O)[C@@H](CCC(=O)O)NC1=O	19%	i	1%	i	1%	14%
CC(N)[C@@H](O)c1ccccc1 (stereo partly specified)	x	x	13%	x	2%	x
CCCc1nc2ccccc2c(=O)n1-c1cccc(OC)c1	-9%	i	u	i	18µM*	-6%
CCC(CC)COC(=O)C(C#N)c1nc2ccccc2nc1N1CCN(CC)CC1 (stereo unspecified)	u	u	u	u	21µM*	u
COc1ccc(CC(=O)C2C(=O)N(C)c3ccccc32)cc1OC (stereo unspecified)	-19%	u	u	i	-11%	-3%
[S]=[Sb](=[S])[S][Sb](=[S])=[S]	x	x	0%	x	5%	x
COc1ccc(S(=O)(=O)N2Cc3cnnn3-c3ccccc3C2C#N)cc1 (stereo unspecified)	11%	i	8%	i	2%	4%
Cc1cccnc1-n1c(-c2ccco2)nc2ccccc2c1=O	11%	i	u	i	-28%	10%
CCC(=O)N1CC(=O)Nc2ccc(C)cc2C1c1ccc(F)cc1 (stereo unspecified)	x	i	9.2µM*	i	3.7µM*	x
COc1cc(/C=C/c2nc3ccccc3c(=O)n2-c2ccc(Br)c(C)c2)ccc1O	x	u	16µM*	u	21µM*	x
Cc1cccc(N2CCN(C(=O)CCS(=O)(=O)c3ccc4c(c3)oc(=O)n4C)CC2)c1C	-1%	i	u	i	u	1%
COc1ccc(NC(=O)CCn2cc(C)c3ccccc32)cc1	-3%	i	u	i	-23%	1%
On1ccccc1=S	0.33µM*	u	0.0092µM*	i	0.13µM*	0.041µM*
COc1cc(/C=C/[N+](=O)[O-])ccc1O	u	i	9.2µM*	u	8.2µM*	u
COc1cc2c(c(OC)c1O)-c1ccc(OC)c(=O)cc1C(NC(=O)C(F)(F)F)CC2 (stereo unspecified)	u	u	0.16µM*	u	0.1µM*	0.013µM*
Cc1cc(O)c2c(c1)C(=O)C13C(=C2O)C(=O)[C@H]2[C@@H](O)[C@@H]1[C@H]1[C@H](O)[C@@H]3C(=O)C3=C(O)c4c(O)cc(C)cc4C(=O)C312 (stereo partly specified)	5.2µM*	i	1.2µM*	9.2µM*	0.65µM*	0.58µM*
Cc1nn(Cc2ccc(Cl)cc2Cl)c(Cl)c1C(=O)O	-6%	i	9%	i	-7%	-1%
Cc1ccc2nc(-c3ccc(CN4CCC(n5c(=O)[nH]c6ccccc65)CC4)cc3)c(-c3ccccc3)nc2c1	u	u	12µM*	u	8.2µM*	u
C[C@H]1CCC/C=C/[C@@H]2C[C@H](O)C[C@H]2[C@H](O)/C=C/C(=O)O1	0.0065µM*	0.58µM*	0.65µM*	0.065µM*	0.58µM*	0.41µM*
SMILES	HT1080 IDH1KD tx	KB-V1 MDR tox	DT40 TDP1 no CPT	KB-3-1 cytotox	TDP1 cell CPT	HT1080-NT tox
Nc1ccncc1Cl	-4%	i	-13%	i	-6%	-3%
CCCCCCC(Cl)(Cn1ccnc1)c1ccccc1 (stereo unspecified)	-10%	u	15µM*	u	u	-7%
c1ccc2c(c1)[IH]c1ccccc1-2	0.46µM*	u	0.052µM*	u	0.052µM*	0.46µM*
Cc1ccc(S(=O)(=O)N2CCCCC2)cc1NC(=O)CN1CC=C(c2ccccc2)CC1	12%	6.5µM*	5.2µM*	u	8.2µM*	3%
Clc1ccc(C2=CCC[C@H]3CC[C@@H]2N3)cn1	x	x	-17%	x	2%	x
COc1ccc2c(c1)C(c1ccc(N(CCCl)CCCl)cc1)=NCC2	26µM*	i	13µM*	i	16µM*	u
C=CCC1=C(C)C(OC(=O)C2C(C=C(C)C)C2(C)C)CC1=O (stereo unspecified)	x	x	24µM*	x	u	x
CN1CCN(Cc2cc3c(cc2[N+](=O)[O-])OCO3)CC1	2%	i	-29%	i	-8%	14%
O=C1NC[C@H](CCCCN2C[C@H](Cc3ccccc3)N(CCc3ccccc3)C(=O)C2=O)N(CC2CCCCC2)C1=O	u	i	-16%	i	-2%	20%
C[C@]12CCC3C(CC[C@]4(O)C[C@@H](O)CC[C@]34C=O)[C@@]1(O)CC[C@@H]2C1=CC(=O)OC1 (stereo partly specified)	x	x	6µM*	x	9.4µM*	x
C[C@H]1CC[C@@]2(C)[C@@H](CC[C@@H]3[C@@H]2CC[C@]2(C)[C@@H](O)CC[C@@H]32)C1	7%	i	u	i	u	14%
Cc1cccc(Cn2cc(C=O)c3ccccc32)c1	u	i	u	18µM*	u	-10%
O=C(c1ccc2c(=O)n(Cc3ccc4c(c3)OCO4)c(=S)[nH]c2c1)N1CCC2(CC1)OCCO2	14%	i	u	i	23µM*	0%
C[C@]12CCC(=O)C=C1C=CC1C2CC[C@@]2(C)C1CC[C@@H]2O (stereo partly specified)	0%	3.7µM*	-27%	u	u	0%
COc1ccc(NC(=O)CCc2nc(C3=CCN(Cc4cccc(Cl)c4)CC3)no2)c(OC)c1	x	i	18µM*	i	5.8µM*	x
Cc1ccc(N2CC(C(=O)Nc3cc(S(=O)(=O)N4CCCCC4)ccc3C)CC2=O)cc1 (stereo unspecified)	-15%	i	5.8µM*	i	u	-7%
O=c1[nH]cc(COCC(F)(F)C(F)(F)C(F)(F)F)c(=O)[nH]1	11%	i	-14%	i	-13%	0%
CCCCCc1nc2ccccc2c(=O)n1-c1ccc(Cl)cc1[N+](=O)[O-]	7%	i	u	i	u	6%
